Results on 42 compounds are retold here after PubChem BioAssay AID1210 (NMMLSC, 2008).

For the assay, the target named is Estrogen receptor beta (Homo sapiens) (UniProt Q92731). Put plainly: ERbeta ligand binders by competition, primary screen, cell-based, Cos7 ERbeta-GFP, flow cytometry (AID 1210).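 Further: 0% = DMSO vehicle wells and 100% = complete loss of labeled estradiol signal.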 Conditions: fluorescent estrogen binding, stronger effect = higher value. (In general: In flow cytometry, cells or beads pass a laser one at a time.)
Estrogen receptor beta (Homo sapiens), sequence (Q92731 whole entry, looked up): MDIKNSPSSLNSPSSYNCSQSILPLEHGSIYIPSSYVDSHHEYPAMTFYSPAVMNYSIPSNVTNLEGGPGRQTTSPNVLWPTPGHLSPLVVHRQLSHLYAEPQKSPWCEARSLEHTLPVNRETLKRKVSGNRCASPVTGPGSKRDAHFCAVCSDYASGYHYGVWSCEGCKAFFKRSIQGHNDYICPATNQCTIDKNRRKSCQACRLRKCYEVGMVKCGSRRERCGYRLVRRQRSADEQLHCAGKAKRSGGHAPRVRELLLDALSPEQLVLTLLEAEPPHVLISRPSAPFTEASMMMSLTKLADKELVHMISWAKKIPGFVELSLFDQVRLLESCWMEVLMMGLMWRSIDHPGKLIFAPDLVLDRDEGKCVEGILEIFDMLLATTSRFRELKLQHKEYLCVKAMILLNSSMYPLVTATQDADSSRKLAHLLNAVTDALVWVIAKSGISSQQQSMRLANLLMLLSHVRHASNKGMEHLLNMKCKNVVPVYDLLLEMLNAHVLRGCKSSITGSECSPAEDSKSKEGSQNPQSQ
The mark [1] stands for this setting: ligand binding inhibition, at 0.1 µM.

SMILES strings stand for the structures. Activity calls are given as the source filed them.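 How the source made its calls: active means blocks over 70% of labeled estradiol binding at 10 µM, or over a set limit at 100 nM; inactive means the rest.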

By inhibition is commonly meant the share of the control response that was lost under treatment.

In the case of `CC(C)C1Nc2ccc(S(N)(=O)=O)cc2C2C=CCC21` (centres undefined), the inhibition (at 10 µM) is 57% (inactive) and the inhibition under setting [1] came to 20%.
As to `CC1(C)Cc2c(sc3c4nnnn4c4nnnn4c23)CO1`, the inhibition is 23% (inactive) (at 10 µM) and 40% under setting [1].
The matching figures for `Oc1ccc(-c2[nH]nc(-c3ccccc3)c2-c2nc3ccccc3[nH]2)cc1`: 33% (inactive) and 21%.
The matching figures for `O=c1cc(-c2ccccc2Cl)oc2c(Br)ccc(O)c12`: 33% (inactive) and 19%.
The like results for `Cc1nn(-c2ccc(Cl)cc2)c2sc(C(=O)N3CCN(c4ccccn4)CC3)cc12` were, in that order, 50% (inactive) and 40%.
For `Nc1ccc2oc(-c3ccccc3Cl)cc(=O)c2c1O`, the inhibition is 25% (inactive) (at 10 µM) and 26% under setting [1].
For `O=C(Nc1ccc(N2CCCC2)cc1)C(c1ccccc1)c1ccccc1`, the inhibition is, setting by setting: (at 10 µM) 69% (inactive); under setting [1], 19%.
The like results for `Cc1oc2c(C)c(O)ccc2c(=O)c1-c1ccc2ccccc2n1` were, in that order, 15% (inactive) and 54%.
The matching figures for `O=C(CSc1nnnn1-c1ccccc1)Nc1nsc(-c2ccc(Cl)cc2)n1`: 36% (inactive) and 21%.
The like results for `O=C(c1cc2ncc(Br)cn2n1)N1CCN(C(=O)c2ccco2)CC1` were, in that order, 62% (active) and 67%.
In the case of `O=c1c(C(c2ccc(O)cc2)c2c(O)nc3n(c2=O)CCS3)c(O)nc2n1CCS2`, the inhibition (at 10 µM) is 3% (inactive) and the inhibition under setting [1] is 7%.
The like results for `COc1cc(CCC(=O)OCC(=O)Nc2ncc(Cl)cc2Cl)cc(OC)c1OC` were, in that order, 52% (inactive) and 8%.
The matching figures for `O=C1NC(c2ccc(Br)cc2)Nc2sc3c(c21)CCC3` (centres undefined): 54% (inactive) and 50%.
The matching figures for `O=C(Cc1cccs1)Nc1ccccn1`: 39% (inactive) and 10%.
On to `Oc1ccc(/C=C/c2nc(-c3ccccc3O)n(-c3ccccc3)n2)cc1`, for which the inhibition runs as follows: (at 10 µM) 44% (inactive); under setting [1], 31%.
The matching figures for `c1coc(-c2nn3c(-c4ccco4)nnc3s2)c1`: 37% (inactive) and 28%.
Regarding `CC(=O)Nc1ccc(OC(=O)CC2SC(=O)NC2=O)cc1` (centres undefined), the inhibition reads like this: (at 10 µM) 59% (active); under setting [1], 66%.
`CCOC(=O)N1CCN(c2ccc(O)cc2)CC1`: the inhibition (at 10 µM) was 45% (inactive) and the inhibition under setting [1] was 34%.
The matching figures for `COc1ccc(C2Nc3ccccc3C(=O)N2c2ccc(C)cc2)cc1Cn1cc([N+](=O)[O-])cn1` (centres undefined): 20% (inactive) and 2%.
Consider `COc1cc(O)c2c(=O)c3c(OC)c(O)ccc3oc2c1`, for which the inhibition (at 10 µM) is 41% (inactive) and the inhibition under setting [1] was 25%.
On to `O=C(Cc1coc2cc3c(cc12)CCC3)OCc1cc(=O)n2c(n1)sc1ccccc12`, for which the inhibition by setting is: (at 10 µM) 56% (inactive); under setting [1], 14%.
Regarding `CNc1nnc(-c2cc3cc(Cl)ccc3oc2=O)s1`, the inhibition was 0% (inactive) (at 10 µM) and 4% under setting [1].
The like results for `Cc1ccccc1Nc1nnc(SCC(=O)NCc2ccco2)s1` were, in that order, 26% (inactive) and 18%.
Consider `COc1ccc(C2Nc3ccccc3C(=O)N2c2ccccc2)cc1COc1ccccn1` (centres undefined), for which the inhibition (at 10 µM) is 18% (inactive) and the inhibition under setting [1] turned out to be 17%.
In the case of `CCOC(=O)N1CCN(S(=O)(=O)c2ccc(C(=O)Nc3nc4ccc(F)cc4s3)cc2)CC1`, the inhibition is 69% (inactive) (at 10 µM) and 39% under setting [1].
Consider `CCn1c(=NC(=O)c2ccc(N3C(=O)CCC3=O)cc2)sc2c(OC)ccc(OC)c21`, for which the inhibition is 64% (inactive) (at 10 µM) and 57% under setting [1].
The like results for `CN(C)CC(=O)N1c2ccccc2CCc2ccc(NC(=O)c3ccc(N)cc3)cc21` were, in that order, 39% (inactive) and 62%.
`c1coc(-c2nnc3sc(Cc4cccs4)nn23)c1`: the inhibition (at 10 µM) was 5% (inactive) and the inhibition under setting [1] was 53%.
Take `COCCCn1c(Cc2csc(Nc3cccc(Cl)c3)n2)nnc1SCC(=O)OC1CCCCC1`: the inhibition reads like this: (at 10 µM) 11% (inactive); under setting [1], 29%.
The matching figures for `CCN1CCc2nc(NC(=O)Cc3ccc4c(c3)OCCO4)sc2C1`: 26% (inactive) and 4%.
The matching figures for `Cc1ccc(Nc2nnc(SCC(=O)NCc3ccco3)s2)cc1`: 18% (inactive) and 18%.
The matching figures for `Cc1ccc(Cc2cncc(O)c2)cc1S(=O)(=O)O`: 0% (inactive) and 13%.
For `COc1cc2c(cc1O)CC[n+]1cc3c(OC)c(OC)ccc3cc1-2`, the inhibition was 25% (inactive) (at 10 µM) and 23% under setting [1].
Regarding `Cc1ccc(NC(=O)CSc2nc3ccccc3c3nc4ccccc4n23)cc1`, the inhibition reads like this: (at 10 µM) 59% (inactive); under setting [1], 7%.
The like results for `Cc1noc(C)c1COc1ccc(C(=O)OCC(=O)N2c3ccccc3NC(=O)C2(C)C)cc1` were, in that order, 42% (inactive) and 30%.
The matching figures for `COc1cccc(-n2nnnc2SCC(=O)Nc2ccc(C(C)=O)cc2)c1`: 61% (inactive) and 51%.
`COc1ccc(NC(=O)C(NC(=O)c2ccc(=O)[nH]c2)c2ccc(C)cc2)cc1` (centres undefined): the inhibition runs as follows: (at 10 µM) 52% (inactive); under setting [1], 12%.
The like results for `COc1ccc(C2=NN(C(=O)c3cccnc3)C(c3ccccc3)C2)cc1` (centres undefined) were, in that order, 41% (inactive) and 12%.
The like results for `CCOC(=O)C1CCCN(C(=O)c2cc3ncc(Br)cn3n2)C1` (centres undefined) were, in that order, 0% (inactive) and 26%.
The like results for `O=C(Oc1ccc2c(c1)OCO2)c1cc2c(s1)CCC2` were, in that order, 52% (inactive) and 48%.
Take `Cc1ccc(S(=O)(=O)NCCn2c(C)cc3ccccc32)cc1`: the inhibition is, setting by setting: (at 10 µM) 23% (inactive); under setting [1], 18%.
With `O=C1c2ccccc2NC(c2cccnc2)N1c1ccccc1F` (centres undefined), the inhibition (at 10 µM) was 63% (inactive) and the inhibition under setting [1] stood at 24%.
